Source: PubChem BioAssay (EPA / NIEHS)
Values joined by “and” are separate entries in the source; they are usually repeats but may differ in a detail not shown here. Equal entries are not always repeated. Where a structure was tested more than once in an assay, its records may differ in their call. Active and inactive are the calls of the source. How the source made its calls: active means hit-call score of the fitted dose curve at least 0.9, where 1 is the maximum; inactive means score below 0.9.

Key:
[1] = ATG_DR4_LXR_CIS: Attagene CIS-FACTORIAL HepG2 Assay for human Liver X Receptor (LXR), DR4 submotif (AID 2282929); conditions: HepG2 Attagene DR4 cis-reporter, mRNA transcription; AC50: actives raise or lower the signal unless noted; outcome: actives raise or lower the signal unless noted
How it was run: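 The endpoint is DR4-element-driven reporter transcripts after 24 h chemical exposure of transfected HepG2 cells. These were measured via RT-PCR and capillary electrophoresis, and gain or loss of signal was fitted relative to DMSO controls.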

[2] = target: Aryl hydrocarbon receptor (Homo sapiens) (UniProt P35869); test: ATG_Ahr_CIS: Attagene CIS-FACTORIAL HepG2 Assay for human Aryl Hydrocarbon Receptor (Ahr) (AID 2282930); conditions: HepG2 AhR cis-factorial reporter transcription; actives raise or lower the signal
Sequence of Aryl hydrocarbon receptor (Homo sapiens) (P35869 whole entry, looked up): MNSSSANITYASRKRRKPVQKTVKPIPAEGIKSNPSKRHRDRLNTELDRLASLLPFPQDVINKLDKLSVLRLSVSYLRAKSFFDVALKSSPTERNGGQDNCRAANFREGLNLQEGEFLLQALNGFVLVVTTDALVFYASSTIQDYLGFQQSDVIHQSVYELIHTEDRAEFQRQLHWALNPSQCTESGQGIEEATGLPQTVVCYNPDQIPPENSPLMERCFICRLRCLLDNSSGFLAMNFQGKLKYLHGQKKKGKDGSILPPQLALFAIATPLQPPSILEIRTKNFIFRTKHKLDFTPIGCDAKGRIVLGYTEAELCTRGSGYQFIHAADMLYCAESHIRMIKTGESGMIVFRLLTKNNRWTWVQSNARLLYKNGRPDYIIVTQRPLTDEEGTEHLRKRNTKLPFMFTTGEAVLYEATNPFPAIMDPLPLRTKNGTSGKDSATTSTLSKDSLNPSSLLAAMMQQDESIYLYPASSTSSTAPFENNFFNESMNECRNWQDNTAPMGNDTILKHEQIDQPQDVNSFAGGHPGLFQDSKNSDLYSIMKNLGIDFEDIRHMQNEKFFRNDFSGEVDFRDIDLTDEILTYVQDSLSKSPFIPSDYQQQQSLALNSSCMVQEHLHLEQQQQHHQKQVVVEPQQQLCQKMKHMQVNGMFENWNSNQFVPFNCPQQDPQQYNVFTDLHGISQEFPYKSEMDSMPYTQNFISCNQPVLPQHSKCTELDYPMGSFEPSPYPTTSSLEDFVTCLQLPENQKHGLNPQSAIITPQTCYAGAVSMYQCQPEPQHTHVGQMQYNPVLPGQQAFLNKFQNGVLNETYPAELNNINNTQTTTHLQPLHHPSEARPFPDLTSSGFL
How it was run: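 HepG2, transient MRTU (cis) transfection, 24 h exposure. RNA → cDNA → PCR → 6-FAM primer extension → HpaI 2 h 37 C → CE. Fit: bidirectional, DMSO baseline.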

[3] = ATG_AP_1_CIS: Attagene CIS-FACTORIAL HepG2 Assay for human Activator Protein 1 (AP-1) (AID 2282931); conditions: HepG2 Attagene cis-factorial AP-1 reporter mRNA; actives raise or lower the signal
How it was run: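 Readout is reporter transcript level from endogenous transcription factor activity, quantified by RT-PCR with fluorescent primer extension and capillary electrophoresis. Transiently transfected HepG2 cells, 24 h exposure. Curves fitted both directions versus DMSO.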

[4] = target: Transcription factor E2F1 (Homo sapiens) (UniProt Q01094); test: ATG_E2F_CIS: Attagene CIS-FACTORIAL HepG2 Assay for human E2F Transcription Factor 1 (AID 2282935); conditions: HepG2 Attagene cis-reporter, E2F reporter RNA transcripts; actives raise or lower the signal
Sequence of Transcription factor E2F1 (Homo sapiens) (Q01094 whole entry, looked up): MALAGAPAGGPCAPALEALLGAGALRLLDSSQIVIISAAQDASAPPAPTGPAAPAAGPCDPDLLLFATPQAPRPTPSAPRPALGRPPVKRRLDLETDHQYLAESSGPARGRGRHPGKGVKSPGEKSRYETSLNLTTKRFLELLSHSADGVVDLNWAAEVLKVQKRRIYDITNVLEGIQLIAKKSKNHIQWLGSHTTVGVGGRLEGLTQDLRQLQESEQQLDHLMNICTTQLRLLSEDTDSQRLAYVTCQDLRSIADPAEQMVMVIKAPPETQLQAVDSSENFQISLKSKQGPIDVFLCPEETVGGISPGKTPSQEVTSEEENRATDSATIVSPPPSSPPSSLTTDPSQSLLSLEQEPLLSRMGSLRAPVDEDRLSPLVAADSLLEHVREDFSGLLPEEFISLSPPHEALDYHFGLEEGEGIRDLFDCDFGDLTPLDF
How it was run: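 Total RNA from 24 h-treated, reporter-transfected HepG2 cells undergoes DNase I treatment, oligo(dT) reverse transcription, PCR and 6-FAM primer extension before capillary electrophoresis.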

[5] = ATG_E_Box_CIS: Attagene CIS-FACTORIAL HepG2 Assay for human Enhancer Box (E-box) (AID 2282936); conditions: HepG2 E-box cis-reporter transcription, actives raise or lower the signal
How it was run: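 DMSO served as negative control and baseline for bidirectional fitting. Human hepatoma HepG2 cells, transiently transfected with cis-reporter constructs, were dosed 24 h; reporter mRNA read by RT-PCR and capillary electrophoresis.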

[6] = ATG_M_61_CIS: Attagene CIS-FACTORIAL HepG2 Assay for M61 Transcription Factor (Internal Marker) (AID 2282937); conditions: HepG2 Attagene CIS-FACTORIAL M61 internal marker reporter; actives raise or lower the signal
How it was run: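 Readout is reporter mRNA by RT-PCR, fluorescent primer extension and capillary electrophoresis, with gain or loss fitted relative to DMSO. Transfected HepG2 cells carrying endogenous-TF-driven cis reporters were exposed to chemicals for 24 hours.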

[7] = ATG_EGR_CIS: Attagene CIS-FACTORIAL HepG2 Assay for human Early Growth Response 1 (EGR1) (AID 2282938); conditions: HepG2 Attagene CIS-FACTORIAL EGR reporter mRNA; actives raise or lower the signal
How it was run: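 After 24 h compound exposure, RNA from reporter-transfected HepG2 cells was reverse-transcribed, PCR-amplified, fluorescently labelled and resolved by capillary electrophoresis. EGR1 reporter transcript changes, up or down, were fitted against DMSO, reflecting endogenous transcription-factor activity.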

[8] = ATG_ERE_CIS: Attagene CIS-FACTORIAL HepG2 Assay for Estrogen Response Element (ERE) (AID 2282940); conditions: HepG2 ERE cis-reporter, Attagene RNA transcript; actives raise or lower the signal
How it was run: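 Measuring endogenous transcription factor output, the assay doses transfected HepG2 cells for 24 hours and quantifies reporter transcripts by fluorescent RT-PCR and capillary electrophoresis, with DMSO as baseline.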

[9] = ATG_Ets_CIS: Attagene CIS-FACTORIAL HepG2 Assay for human Erythroblast Transformation Specific (ETS) (AID 2282941); conditions: HepG2 ETS cis-reporter transcription; AC50: actives raise or lower the signal unless noted; outcome: actives raise or lower the signal unless noted
How it was run: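 Human HepG2 hepatoma cells were transiently transfected with promoter-driven reporter constructs and treated for 24 hours. Reporter transcripts were quantified by RT-PCR with fluorescent primer extension; bidirectional curve fitting used DMSO as reference.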

[10] = target: Hepatocyte nuclear factor 3-beta (Homo sapiens) (UniProt Q9Y261); test: ATG_FoxA2_CIS: Attagene CIS-FACTORIAL HepG2 Assay for human Forkhead box A2 (FOXA2) (AID 2282942); conditions: HepG2 cis-reporter transcription factor activity, 24 h; actives raise or lower the signal
Sequence of Hepatocyte nuclear factor 3-beta (Homo sapiens) (Q9Y261 whole entry, looked up): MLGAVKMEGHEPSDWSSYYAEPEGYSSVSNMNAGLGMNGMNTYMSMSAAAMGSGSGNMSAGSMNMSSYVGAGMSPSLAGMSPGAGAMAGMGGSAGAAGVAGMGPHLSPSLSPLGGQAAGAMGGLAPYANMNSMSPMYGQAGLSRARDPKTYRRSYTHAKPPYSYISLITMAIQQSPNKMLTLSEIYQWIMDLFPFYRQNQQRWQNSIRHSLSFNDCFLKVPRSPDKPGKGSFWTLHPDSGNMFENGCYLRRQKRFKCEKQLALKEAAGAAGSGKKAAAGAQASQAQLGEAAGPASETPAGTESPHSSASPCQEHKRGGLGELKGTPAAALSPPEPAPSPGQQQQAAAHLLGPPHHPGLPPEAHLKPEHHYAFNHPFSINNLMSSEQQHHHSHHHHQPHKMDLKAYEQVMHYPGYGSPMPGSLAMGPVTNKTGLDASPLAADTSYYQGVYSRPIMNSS
How it was run: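 Endogenous transcription factor activity is captured via cis-element-driven reporter transcripts in transfected HepG2. Total RNA taken at 24 h post-dosing; labelled RT-PCR products resolved by capillary electrophoresis. Gain or loss fitted versus DMSO.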

[11] = ATG_GLI_CIS: Attagene CIS-FACTORIAL HepG2 Assay for human Zinc Finger Protein GLI1 (AID 2282945); conditions: HepG2, Attagene cis-factorial reporter mRNA, GLI element; actives raise or lower the signal
How it was run: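 Bidirectional curve fits relative to DMSO, using reporter mRNA levels from RT-PCR plus capillary electrophoresis. Cells were HepG2 transiently carrying cis-regulated reporter constructs, harvested 24 h after dosing.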

[12] = target: Bile acid receptor (Homo sapiens) (UniProt Q96RI1); test: ATG_IR1_CIS: Attagene CIS-FACTORIAL HepG2 Assay for human Nuclear Receptor Subfamily 1 Group H Member 4 (NR1H4), IR1 submotif (AID 2282946); conditions: IR1 reporter transcription, actives raise or lower the signal
Sequence of Bile acid receptor (Homo sapiens) (Q96RI1 whole entry, looked up, the tested form may be a part): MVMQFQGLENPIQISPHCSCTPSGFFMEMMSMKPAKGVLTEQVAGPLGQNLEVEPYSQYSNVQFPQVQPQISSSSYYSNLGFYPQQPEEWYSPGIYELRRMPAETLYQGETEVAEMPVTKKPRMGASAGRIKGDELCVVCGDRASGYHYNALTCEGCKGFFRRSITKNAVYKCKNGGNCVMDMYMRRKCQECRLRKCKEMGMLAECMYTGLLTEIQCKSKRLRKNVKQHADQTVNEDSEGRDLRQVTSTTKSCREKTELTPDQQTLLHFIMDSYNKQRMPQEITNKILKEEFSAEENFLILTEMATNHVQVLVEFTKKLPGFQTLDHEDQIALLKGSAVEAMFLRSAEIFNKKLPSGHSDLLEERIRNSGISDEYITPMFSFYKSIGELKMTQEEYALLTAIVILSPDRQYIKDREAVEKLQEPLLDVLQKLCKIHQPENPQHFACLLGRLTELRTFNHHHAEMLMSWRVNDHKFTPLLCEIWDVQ
How it was run: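 Cells (human HepG2) carry transiently transfected cis-promoter reporter transcription units. Compounds are incubated 24 h, total RNA is reverse-transcribed and amplified, and labelled fragments are resolved by capillary electrophoresis. Curves use DMSO as baseline.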

[13] = ATG_GRE_CIS: Attagene CIS-FACTORIAL HepG2 Assay for human Glucocorticoid Response Elements (GRE) (AID 2282947); conditions: HepG2 GRE cis-reporter, Attagene multiplex mRNA; AC50: actives raise or lower the signal unless noted; outcome: actives raise or lower the signal unless noted
How it was run: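 Assay uses human hepatoma HepG2 cells transfected with cis-promoter reporter units, exposed 24 h. mRNA from reporters detected by RT-PCR plus capillary electrophoresis; DMSO serves as negative control and baseline.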

[14] = ATG_ISRE_CIS: Attagene CIS-FACTORIAL HepG2 Assay for human Interferon Regulatory Factor 1 (IRF1) binding to an Interferon-Stimulated Response Element (ISRE) (AID 2282948); conditions: HepG2 ISRE cis-reporter (Attagene), mRNA transcription readout; actives raise or lower the signal
How it was run: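 Cell-based cis-reporter assay; HepG2; 24 h exposure; reporter mRNA by RT-PCR plus capillary electrophoresis fluorescence; activity in either direction scored relative to DMSO.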

[15] = ATG_AP_2_CIS: Attagene CIS-FACTORIAL HepG2 Assay for human Activator Protein 2 (AP-2) (AID 2282932); conditions: HepG2 AP-2 cis-reporter, Attagene transcription factor profiling; AC50: actives raise or lower the signal unless noted; outcome: actives raise or lower the signal unless noted
How it was run: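 Step one: transient transfection of HepG2 with reporter transcription units. Step two: 24 h chemical exposure. Step three: RNA extraction, RT-PCR, labelled fragment analysis by capillary electrophoresis; DMSO serves as baseline.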

[16] = ATG_BRE_CIS: Attagene CIS-FACTORIAL HepG2 Assay for human Bone Morphogenetic Protein (BMP) Response Element (BRE) (AID 2282933); conditions: HepG2 BMP response element reporter, Attagene transcription factor profiling; actives raise or lower the signal
How it was run: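 After a 24 h chemical treatment, transiently transfected HepG2 cells were lysed for RNA; reporter transcripts were quantified by fluorescent RT-PCR and capillary electrophoresis, normalised to DMSO.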

[17] = target: Retinoic acid receptor alpha (Homo sapiens) (UniProt P10276); test: ATG_DR5_RAR_CIS: Attagene CIS-FACTORIAL HepG2 Assay for human Retinoic Acid Receptor Alpha (RARE), DR5 submotif (AID 2282934); conditions: HepG2 Attagene cis-factorial RARE DR5 reporter, mRNA; actives raise or lower the signal
Sequence of Retinoic acid receptor alpha (Homo sapiens) (P10276 whole entry, looked up): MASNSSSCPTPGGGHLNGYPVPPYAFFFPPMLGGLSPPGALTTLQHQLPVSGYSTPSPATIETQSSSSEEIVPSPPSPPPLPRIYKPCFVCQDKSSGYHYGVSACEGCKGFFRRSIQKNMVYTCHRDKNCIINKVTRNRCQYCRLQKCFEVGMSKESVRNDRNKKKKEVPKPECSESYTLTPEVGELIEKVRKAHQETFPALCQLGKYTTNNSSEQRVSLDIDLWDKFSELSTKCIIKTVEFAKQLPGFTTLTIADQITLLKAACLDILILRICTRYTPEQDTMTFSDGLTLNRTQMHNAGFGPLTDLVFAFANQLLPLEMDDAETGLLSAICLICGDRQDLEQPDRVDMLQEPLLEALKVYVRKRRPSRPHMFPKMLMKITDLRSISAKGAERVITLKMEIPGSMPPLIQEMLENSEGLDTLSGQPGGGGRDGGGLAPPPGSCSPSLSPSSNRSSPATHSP
How it was run: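 HepG2, transient cis-reporter transfection, 24 h exposure. mRNA readout: RT-PCR, FAM label, HpaI cut, capillary electrophoresis. DMSO baseline, gain/loss fitting.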

[18] = ATG_FoxO_CIS: Attagene CIS-FACTORIAL HepG2 Assay for human Forkhead box O (FoxO) (AID 2282943); conditions: HepG2 Attagene cis-reporter, FoxO element, mRNA; actives raise or lower the signal
How it was run: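 Human hepatoma HepG2 cells carry transiently introduced reporter transcription units controlled by cis promoter elements. Chemical treatment lasted 24 h, and mRNA signal was compared with DMSO.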

[19] = ATG_GATA_CIS: Attagene CIS-FACTORIAL HepG2 Assay for human GATA Binding Protein (AID 2282944); conditions: HepG2 GATA cis-element reporter, Attagene multiplex mRNA; actives raise or lower the signal
How it was run: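 Measures endogenous transcription factor-driven reporter mRNA in HepG2 cells transiently carrying cis-regulated constructs. 24 h dosing; RNA via oligo(dT) reverse transcription, PCR, HpaI digestion, capillary electrophoresis; fitted relative to DMSO.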

[20] = ATG_M_19_CIS: Attagene CIS-FACTORIAL HepG2 Assay for M19 Transcription Factor (Internal Marker) (AID 2282939); conditions: HepG2 Attagene CIS-FACTORIAL M19 internal marker reporter; actives raise or lower the signal
How it was run: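 In this multiplexed cell assay, transiently transfected HepG2 reporter units report endogenous transcription-factor activity; after 24 hours of treatment, labelled reporter cDNA fragments are quantified by capillary electrophoresis and fitted bidirectionally against DMSO.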

Measured: AC50

O=C(CC(=O)C(F)(F)C(F)(F)C(F)(F)F)c1cccs1
inactive: [1] inactive [setting not given] | [4] | [5] | [6] | [7] | [8] | [10] | [11] | [12] | [13] inactive [setting not given] | [14]
active: [2] 11.4 µM and 50 µM | [3] 35.2 µM and 42 µM | [9] 12.1 µM [setting not given]

CS(=O)(=O)c1ccc([C@@H](CC2CCCC2)C(=O)Nc2cnccn2)cc1Cl
active: [1] 29.1 µM | [2] 68.4 µM | [16] 127 µM | [7] 50.6 µM | [18] 152 µM | [14] 30.2 µM
not listed: [3] | [8] | [12] | [20]
inactive: all other assays above

CCN(CCC#N)c1ccccc1
not listed: [2] | [19]
inactive: all other assays above

O=C(NCc1ncc(C(F)(F)F)cc1Cl)c1c(Cl)cccc1Cl
active: [1] 81.4 µM | [4] 43.1 µM
not listed: [13] | [15] | [19] | [20]
inactive: all other assays above

CN(C)c1ccc(C(=C2C=CC(=[N+](C)C)C=C2)c2ccccc2)cc1
active: [1] 2.07 µM and 1.26 µM | [3] 472 nM | [15] 2.72 µM | [5] 3.63 µM and 1.85 µM | [7] 1.46 µM and 1.85 µM | [9] 10.1 µM | [10] 1.51 µM | [11] 1.42 µM and 1.85 µM | [12] 1.28 µM | [14] 1.34 µM and 1.85 µM
inactive: [3] | [15] | [16] | [4] | [6] | [20] | [9] | [10] | [18] | [19] | [12] | [13]

CCO[Si](C)(C)OCC
not listed: [2] | [19]
inactive: all other assays above

Cc1cc(C(=C2C=CC(=Nc3ccc(S(=O)(=O)O)cc3)C=C2)c2ccc(Nc3ccc(S(=O)(=O)O)cc3)cc2)cc(S(=O)(=O)O)c1N
not listed: [2]
inactive: all other assays above

FC(F)(F)C(F)(F)C(F)(F)Br
not listed: [2] | [13]
inactive: all other assays above

Cc1ccc(C)c(S(=O)(=O)O)c1
not listed: [4] | [8] | [10] | [12] | [13] | [15] | [19]
inactive: all other assays above

Cc1ccccc1OCC(=O)O
active: [10] 26 µM
not listed: [2] | [13]
inactive: all other assays above

CC(C)(c1ccc(Oc2ccc(N)cc2)cc1)c1ccc(Oc2ccc(N)cc2)cc1
not listed: [2]
inactive: all other assays above

CCC(C)c1nccnc1OC (configuration not stated)
not listed: [4] | [15]
inactive: all other assays above

Cc1ccc2ccc3ccc(C)cc3c2c1
not listed: [2]
inactive: all other assays above

CN(CCO)S(=O)(=O)C(F)(F)C(F)(F)C(F)(F)C(F)(F)C(F)(F)C(F)(F)C(F)(F)C(F)(F)F
not listed: [2]
inactive: all other assays above
